Results filed as inconclusive are left out. Where a call stands in place of a potency, no number is given. Activity calls are given as the source filed them. Unless noted, calls come from the whole dose curve; as a rule, active = well fitted cell-killing curve with a large enough effect in the repeat runs; inconclusive = weak or mixed curves, or effect the other way; inactive = no such curve, though single readings can be large or run the other way.
Assay: qHTS assay to identify small molecule agonists of the endoplasmic reticulum stress response signaling pathway (AID 1159516; active = well fitted activation curve with a large enough effect in the signal ratio in the repeat runs, not every such curve was filed as active; the % refers to the signal ratio)
Settings: ESRE-bla HeLa, ER stress beta-lactamase reporter, 5 h; series mostly up to 61 µM
In short: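 HeLa ESRE-bla reporter line; cpd 5 h, 37 C/5% CO2; LiveBLAzer B/G FRET substrate 2 h RT; ex 405, em 460/530 nm.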

Structure (SMILES)	outcome
NCCN1CCNCC1	inactive
CCCCCCCC=O	inactive
O=c1[nH]cnc2[nH]ncc12	inactive
c1ccc2c(c1)Cc1ccccc1-2	inactive
CC1(C)CC(N)CC(C)(CN)C1 (centres undefined)	inactive
CCCCCCO	inactive
O=C(O)Cn1c(=O)n(Cc2ccc(Br)cc2F)c(=O)c2ccc(Cl)cc21	inactive
OCc1ccccc1	inactive
Cc1ccc(C(C)C)c(O)c1	inactive
C=CC(=O)OCCC(=O)O	inactive
C=CC(C)CCCC(C)(C)O (centres undefined)	inactive
COCCOC(=O)c1ccccc1C(=O)OCCOC	inactive
CCCCOC(=O)c1ccc(N)cc1	inactive
CC(CCO)CC(C)(C)C (centres undefined)	inactive
C=CCCCCCCCCC(=O)O	inactive
C=C(C)[C@H]1CC=C(C)C(=O)C1	inactive
CCc1ccccc1CC	inactive
CCOCCOCCOCCO	inactive
O=C(O)c1ccc(S(=O)(=O)N(Cl)Cl)cc1	inactive

Structure (SMILES)	outcome
Clc1ccccn1	inactive
COCCCN	inactive
CN/C(=C\[N+](=O)[O-])NCCSCc1csc(CN(C)C)n1	inactive
Brc1ccc(Br)c(Br)c1	inactive
CC1(C)NC(=O)NC1=O	inactive
CCO[Si](CCC#N)(OCC)OCC	inactive
Cc1ccc([N+](=O)[O-])cc1S(=O)(=O)O	inactive
O=C(O)c1ccccc1C(=O)O	inactive
CC1(C)OC[C@@H]2O[C@@]3(C(=O)O)OC(C)(C)O[C@H]3[C@@H]2O1	inactive
CNC(=S)N(C)C	inactive
O=C1CCCC1	inactive
CC(O)CC(C)(C)O (centres undefined)	inactive
COC(=O)CCCC(=O)OC	inactive
C=CCc1ccc(OC)c(OC)c1	inactive
Cc1ccc(S(=O)(=O)N=C=O)cc1	inactive
O=S(=O)(O)c1ccccc1	inactive
CN1C(=O)CC[C@H]1c1cccnc1	inactive
CCNC(=S)NCC	inactive
C=CC[N+](C)(C)CC=C	inactive

Assay: qHTS assay to identify small molecule agonists of the endoplasmic reticulum stress response signaling pathway - cell viability counter screen (AID 1159517; calls by dose curve;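 note: HeLa cells carrying an ER stress response element beta-lactamase reporter; nearly all actives have a fitted effect of over 50% in size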)
Settings: ESRE-bla HeLa viability, CellTiter-Glo luminescence, 5 h; series mostly up to 61 µM
In short: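 Cytotoxicity of test compounds toward ESRE-bla HeLa cells was assessed after 5 hr exposure. The luminescent CellTiter-Glo signal was measured 30 min after reagent addition.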

Structure (SMILES)	Potency
NCCN1CCNCC1	inactive
CCCCCCCC=O	inactive
O=c1[nH]cnc2[nH]ncc12	inactive
c1ccc2c(c1)Cc1ccccc1-2	inactive
CC1(C)CC(N)CC(C)(CN)C1 (centres undefined)	inactive
CCCCCCO	inactive
O=C(O)Cn1c(=O)n(Cc2ccc(Br)cc2F)c(=O)c2ccc(Cl)cc21	inactive
OCc1ccccc1	inactive
Cc1ccc(C(C)C)c(O)c1	inactive
C=CC(=O)OCCC(=O)O	inactive
C=CC(C)CCCC(C)(C)O (centres undefined)	inactive
COCCOC(=O)c1ccccc1C(=O)OCCOC	inactive
CCCCOC(=O)c1ccc(N)cc1	inactive
CC(CCO)CC(C)(C)C (centres undefined)	inactive
C=CCCCCCCCCC(=O)O	inactive
C=C(C)[C@H]1CC=C(C)C(=O)C1	inactive
CCc1ccccc1CC	inactive
CCOCCOCCOCCO	inactive
O=C(O)c1ccc(S(=O)(=O)N(Cl)Cl)cc1	inactive

Structure (SMILES)	Potency
Clc1ccccn1	inactive
COCCCN	inactive
CN/C(=C\[N+](=O)[O-])NCCSCc1csc(CN(C)C)n1	inactive
Brc1ccc(Br)c(Br)c1	inactive
CC1(C)NC(=O)NC1=O	inactive
CCO[Si](CCC#N)(OCC)OCC	inactive
Cc1ccc([N+](=O)[O-])cc1S(=O)(=O)O	inactive
O=C(O)c1ccccc1C(=O)O	inactive
CC1(C)OC[C@@H]2O[C@@]3(C(=O)O)OC(C)(C)O[C@H]3[C@@H]2O1	inactive
CNC(=S)N(C)C	inactive
O=C1CCCC1	inactive
CC(O)CC(C)(C)O (centres undefined)	inactive
COC(=O)CCCC(=O)OC	inactive
C=CCc1ccc(OC)c(OC)c1	inactive
Cc1ccc(S(=O)(=O)N=C=O)cc1	inactive
O=S(=O)(O)c1ccccc1	inactive
CN1C(=O)CC[C@H]1c1cccnc1	inactive
CCNC(=S)NCC	inactive
C=CC[N+](C)(C)CC=C	inactive

Assay: qHTS assay to identify small molecule antagonists of the retinoid-related orphan receptor gamma (ROR-gamma) signaling pathway - cell viability counter screen (AID 1159520); note: nearly all actives have a fitted effect of over 50% in size
Settings: Tet-on RORgamma CHO cells viability, ATP luminescence, 16 h; series mostly up to 92.4 µM
In short: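 Tet-on ROR gamma CHO cells (1,000/well) were plated 4 hr, given compounds in DMSO for 2 hr at 37 C, then induced with 1 uM final doxycycline for 16 hr. Viability was read as ATP by CellTiter-Glo luminescence after 30 min.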

Structure (SMILES)	outcome
NCCN1CCNCC1	inactive
CCCCCCCC=O	inactive
O=c1[nH]cnc2[nH]ncc12	inactive
c1ccc2c(c1)Cc1ccccc1-2	inactive
CC1(C)CC(N)CC(C)(CN)C1 (centres undefined)	inactive
CCCCCCO	inactive
O=C(O)Cn1c(=O)n(Cc2ccc(Br)cc2F)c(=O)c2ccc(Cl)cc21	inactive
OCc1ccccc1	inactive
Cc1ccc(C(C)C)c(O)c1	inactive
C=CC(=O)OCCC(=O)O	inactive
C=CC(C)CCCC(C)(C)O (centres undefined)	inactive
COCCOC(=O)c1ccccc1C(=O)OCCOC	inactive
CCCCOC(=O)c1ccc(N)cc1	inactive
CC(CCO)CC(C)(C)C (centres undefined)	inactive
C=CCCCCCCCCC(=O)O	inactive
C=C(C)[C@H]1CC=C(C)C(=O)C1	inactive
CCc1ccccc1CC	inactive
CCOCCOCCOCCO	inactive
O=C(O)c1ccc(S(=O)(=O)N(Cl)Cl)cc1	inactive

Structure (SMILES)	outcome
Clc1ccccn1	inactive
COCCCN	inactive
CN/C(=C\[N+](=O)[O-])NCCSCc1csc(CN(C)C)n1	inactive
Brc1ccc(Br)c(Br)c1	inactive
CC1(C)NC(=O)NC1=O	inactive
CCO[Si](CCC#N)(OCC)OCC	inactive
Cc1ccc([N+](=O)[O-])cc1S(=O)(=O)O	inactive
O=C(O)c1ccccc1C(=O)O	inactive
CC1(C)OC[C@@H]2O[C@@]3(C(=O)O)OC(C)(C)O[C@H]3[C@@H]2O1	inactive
CNC(=S)N(C)C	inactive
O=C1CCCC1	inactive
CC(O)CC(C)(C)O (centres undefined)	inactive
COC(=O)CCCC(=O)OC	inactive
C=CCc1ccc(OC)c(OC)c1	inactive
Cc1ccc(S(=O)(=O)N=C=O)cc1	inactive
O=S(=O)(O)c1ccccc1	inactive
CN1C(=O)CC[C@H]1c1cccnc1	inactive
CCNC(=S)NCC	inactive
C=CC[N+](C)(C)CC=C	inactive

From PubChem BioAssay (Tox21)
